Values joined by “and” are separate entries in the source; they are usually repeats but may differ in a detail not shown here. Equal entries are not always repeated. Results filed as inconclusive are left out. Some compounds were tested as several samples or in several runs, with calls that do not always agree. Active and inactive are the calls of the source. Unless noted, the call rests on the fitted dose curve; in most records, active means well fitted curve in the direction sought with a large enough effect in the repeat runs; inconclusive means weak or mixed curves; inactive means no such curve, though single readings can be large; an effect the other way counts as inactive or inconclusive.
Columns and labels:
[1] = target: Acetylcholinesterase (Homo sapiens) (UniProt P22303); assay: Acetylcholinesterase (AChE) small molecule antagonists: fluorescence cell-based qHTS assay (AID 1347398; calls by dose curve; further: on the % scale 0 is the no-effect control and ±100 the full control effect; nearly all actives have a fitted effect of over 50% in size); details: Potency: AChE activity
Chain of Acetylcholinesterase (Homo sapiens) (P22303 whole entry, looked up): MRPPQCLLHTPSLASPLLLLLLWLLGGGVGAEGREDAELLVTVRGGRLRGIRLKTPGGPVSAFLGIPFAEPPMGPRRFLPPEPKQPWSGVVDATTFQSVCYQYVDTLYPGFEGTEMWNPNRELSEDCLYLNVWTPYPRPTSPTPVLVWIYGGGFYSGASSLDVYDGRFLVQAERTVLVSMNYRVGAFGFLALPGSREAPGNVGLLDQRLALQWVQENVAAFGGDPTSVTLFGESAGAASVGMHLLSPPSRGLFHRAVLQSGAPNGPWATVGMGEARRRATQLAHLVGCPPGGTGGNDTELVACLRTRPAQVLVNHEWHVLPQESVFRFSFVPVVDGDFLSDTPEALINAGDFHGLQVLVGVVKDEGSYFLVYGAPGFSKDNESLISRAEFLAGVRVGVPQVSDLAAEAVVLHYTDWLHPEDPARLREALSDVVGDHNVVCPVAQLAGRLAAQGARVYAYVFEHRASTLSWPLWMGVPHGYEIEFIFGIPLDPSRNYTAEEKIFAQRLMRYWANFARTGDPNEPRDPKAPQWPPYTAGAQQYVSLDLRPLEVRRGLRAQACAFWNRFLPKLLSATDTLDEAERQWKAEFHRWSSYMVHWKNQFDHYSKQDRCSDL
Method in brief: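 Human SH-SY5Y cells were plated overnight at 37 C, exposed to compound for 30 min at 37 C, 5% CO2, then given acetylthiocholine plus Thiolite Green for 40 min at room temperature; thiocholine fluorescence (Ex/Em 490/520 nm) reports endogenous AChE activity.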

[2] = target: Acetylcholinesterase (Homo sapiens) (UniProt P22303); assay: Acetylcholinesterase (AChE) small molecule antagonists: enzyme-based qHTS assay with human liver microsomes (AID 1347399; calls by dose curve; further: on the % scale 0 is the no-effect control and ±100 the full control effect; nearly all actives have a fitted effect of over 60% in size); details: Potency: qHTS inhibition
Method in brief: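 Recombinant human AChE (50 mU/mL in the enzyme mix) and human liver microsomes (0.25 mg/mL final) were preincubated with compound and NADPH (0.25 mg/mL final) for 30 min at 37 C. Acetylthiocholine/DTNB was then added; thiocholine was read colorimetrically after 10 min at room temperature.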

[3] = target: Cytochrome P450 2D6 (Homo sapiens) (UniProt P10635); assay: Cytochrome P450 Family 2 Subfamily D Member 6 (CYP2D6) small molecule antagonists: luciferase reporter qHTS assay (AID 1671196); further: nearly all actives have a fitted effect of over 50% in size; further: potency means the concentration at half of the fitted maximal effect; on activity change, negative = inhibition: series mostly up to about 120 µM; on the % scale 0 is the no-effect control and ±100 the full control effect
Chain of Cytochrome P450 2D6 (Homo sapiens) (P10635 whole entry, looked up): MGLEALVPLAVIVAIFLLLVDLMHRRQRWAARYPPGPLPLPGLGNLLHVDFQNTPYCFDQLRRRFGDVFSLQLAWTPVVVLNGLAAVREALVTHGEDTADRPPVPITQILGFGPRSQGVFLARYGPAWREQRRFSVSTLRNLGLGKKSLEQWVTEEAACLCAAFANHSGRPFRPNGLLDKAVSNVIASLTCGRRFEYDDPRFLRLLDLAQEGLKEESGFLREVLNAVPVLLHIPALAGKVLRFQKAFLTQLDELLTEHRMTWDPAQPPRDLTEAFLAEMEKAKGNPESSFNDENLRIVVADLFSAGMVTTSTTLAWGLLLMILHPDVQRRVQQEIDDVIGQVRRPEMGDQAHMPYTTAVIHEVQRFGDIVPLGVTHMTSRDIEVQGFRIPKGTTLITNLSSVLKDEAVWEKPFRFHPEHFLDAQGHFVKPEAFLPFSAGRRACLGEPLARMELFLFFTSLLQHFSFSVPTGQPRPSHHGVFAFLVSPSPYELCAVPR
Method in brief: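 Inhibition of CYP2D6 was gauged by loss of luminescence, since light produced tracks the luciferin generated from a proluciferin substrate. A 10 min room-temperature preincubation preceded 1 h NADPH-supported turnover.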

[4] = target: Cytochrome P450 2C9 (Homo sapiens) (UniProt P11712); assay: Cytochrome P450 Family 2 Subfamily C Member 9 (CYP2C9) small molecule antagonists: luciferase reporter qHTS assay (AID 1671198); further: nearly all actives have a fitted effect of over 50% in size; further: potency means the concentration at half of the fitted maximal effect; on activity change, negative = inhibition: series mostly up to about 120 µM; on the % scale 0 is the no-effect control and ±100 the full control effect
Chain of Cytochrome P450 2C9 (Homo sapiens) (P11712 whole entry, looked up): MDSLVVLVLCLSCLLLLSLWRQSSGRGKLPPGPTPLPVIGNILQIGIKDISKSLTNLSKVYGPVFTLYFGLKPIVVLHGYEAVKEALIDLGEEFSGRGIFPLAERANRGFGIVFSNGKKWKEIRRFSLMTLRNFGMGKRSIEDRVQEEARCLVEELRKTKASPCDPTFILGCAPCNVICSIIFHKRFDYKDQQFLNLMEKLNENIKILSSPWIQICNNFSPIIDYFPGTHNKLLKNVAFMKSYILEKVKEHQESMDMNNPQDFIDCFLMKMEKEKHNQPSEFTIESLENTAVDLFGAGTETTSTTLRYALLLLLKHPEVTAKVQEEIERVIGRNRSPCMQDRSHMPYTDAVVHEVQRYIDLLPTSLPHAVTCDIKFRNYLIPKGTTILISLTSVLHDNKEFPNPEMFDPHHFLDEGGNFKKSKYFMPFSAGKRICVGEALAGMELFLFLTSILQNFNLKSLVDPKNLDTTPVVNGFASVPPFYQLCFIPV
Method in brief: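 CYP2C9 activity was measured with a P450-Glo proluciferin substrate. Enzyme–substrate mix was held with compound for 10 min at room temperature, then NADPH regeneration solution was added for 1 h at 37C. Luciferin product was read as luminescence.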

[5] = target: Cytochrome P450 1A2 (Homo sapiens) (UniProt P05177); assay: Cytochrome P450 Family 1 Subfamily A Member 2 (CYP1A2) small molecule antagonists: luciferase reporter qHTS assay (AID 1671199); further: nearly all actives have a fitted effect of over 50% in size; further: potency means the concentration at half of the fitted maximal effect; on activity change, negative = inhibition: series mostly up to about 120 µM; on the % scale 0 is the no-effect control and ±100 the full control effect
Chain of Cytochrome P450 1A2 (Homo sapiens) (P05177 whole entry, looked up): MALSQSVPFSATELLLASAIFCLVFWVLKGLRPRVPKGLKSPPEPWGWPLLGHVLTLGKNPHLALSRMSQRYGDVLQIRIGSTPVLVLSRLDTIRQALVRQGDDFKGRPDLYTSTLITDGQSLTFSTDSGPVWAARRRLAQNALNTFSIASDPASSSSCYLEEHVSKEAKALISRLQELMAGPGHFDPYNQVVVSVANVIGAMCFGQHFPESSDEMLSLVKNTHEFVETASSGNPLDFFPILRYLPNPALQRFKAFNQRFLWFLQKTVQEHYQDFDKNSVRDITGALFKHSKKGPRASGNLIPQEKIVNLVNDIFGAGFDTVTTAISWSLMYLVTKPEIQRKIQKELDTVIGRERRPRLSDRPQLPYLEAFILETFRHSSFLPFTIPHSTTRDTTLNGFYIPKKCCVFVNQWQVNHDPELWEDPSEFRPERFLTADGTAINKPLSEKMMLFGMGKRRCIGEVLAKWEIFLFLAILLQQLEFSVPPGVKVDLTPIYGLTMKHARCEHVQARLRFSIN
Method in brief: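 Signal from luciferin formed by CYP1A2 from a proluciferin substrate is read as luminescence, expressed in relative luminescence units. Compounds sit with enzyme 10 min, NADPH-driven reaction runs 1 h, all at room temperature.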

[6] = target: Voltage-gated inwardly rectifying potassium channel KCNH2 (Homo sapiens) (UniProt Q12809); assay: Human Ether-a-go-go-Related Gene (hERG) channel small molecule antagonists: fluorescence cell-based qHTS assay (AID 1671200); further: nearly all actives have a fitted effect of over 50% in size; further: potency means the concentration at half of the fitted maximal effect;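 on activity change, negative = inhibition: hERG-expressing U2OS cells given a thallium stimulus after FluxOR II dye loading; series mostly up to about 77 µM; on the % scale 0 is the no-effect control and ±100 the full control effect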
Chain of Voltage-gated inwardly rectifying potassium channel KCNH2 (Homo sapiens) (Q12809 whole entry, looked up): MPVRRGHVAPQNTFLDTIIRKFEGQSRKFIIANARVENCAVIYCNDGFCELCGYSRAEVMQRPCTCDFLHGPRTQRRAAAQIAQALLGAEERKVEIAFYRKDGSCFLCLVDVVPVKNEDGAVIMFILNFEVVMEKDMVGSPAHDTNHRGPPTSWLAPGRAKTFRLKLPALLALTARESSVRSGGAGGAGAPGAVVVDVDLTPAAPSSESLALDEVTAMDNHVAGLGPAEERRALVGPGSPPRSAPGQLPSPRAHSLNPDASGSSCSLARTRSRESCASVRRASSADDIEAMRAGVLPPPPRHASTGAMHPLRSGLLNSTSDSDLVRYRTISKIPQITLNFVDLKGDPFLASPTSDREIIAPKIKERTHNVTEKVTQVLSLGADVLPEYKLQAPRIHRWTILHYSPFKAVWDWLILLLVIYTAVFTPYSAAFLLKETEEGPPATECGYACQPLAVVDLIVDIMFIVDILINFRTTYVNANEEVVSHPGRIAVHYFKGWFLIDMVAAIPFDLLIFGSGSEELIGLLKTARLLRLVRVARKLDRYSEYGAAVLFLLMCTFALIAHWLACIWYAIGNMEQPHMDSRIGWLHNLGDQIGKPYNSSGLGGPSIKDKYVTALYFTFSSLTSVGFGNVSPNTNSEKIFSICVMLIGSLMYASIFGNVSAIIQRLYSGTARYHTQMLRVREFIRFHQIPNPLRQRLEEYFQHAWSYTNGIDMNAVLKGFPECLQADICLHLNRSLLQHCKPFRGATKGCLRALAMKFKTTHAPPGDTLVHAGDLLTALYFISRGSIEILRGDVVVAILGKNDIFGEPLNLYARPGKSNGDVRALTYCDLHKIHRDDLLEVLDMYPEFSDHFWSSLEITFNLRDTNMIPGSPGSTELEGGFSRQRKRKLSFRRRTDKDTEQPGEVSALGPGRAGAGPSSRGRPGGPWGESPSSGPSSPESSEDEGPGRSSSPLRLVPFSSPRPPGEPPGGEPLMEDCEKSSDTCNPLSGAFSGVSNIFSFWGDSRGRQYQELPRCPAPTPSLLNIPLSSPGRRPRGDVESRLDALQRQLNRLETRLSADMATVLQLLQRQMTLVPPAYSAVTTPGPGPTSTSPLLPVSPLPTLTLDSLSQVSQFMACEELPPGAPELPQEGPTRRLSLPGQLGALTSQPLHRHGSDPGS
Method in brief: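 Channel function was assessed by thallium flux. Cells seeded the previous day and kept at 37 C took up FluxOR II dye over 1 h in the dark at room temperature, then sat another 10 min before stimulation.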

[7] = target: Cytochrome P450 3A4 (Homo sapiens) (UniProt P08684); assay: Cytochrome P450 Family 3 Subfamily A Member 4 (CYP3A4) small molecule antagonists: luciferase reporter qHTS assay (AID 1671201); further: nearly all actives have a fitted effect of over 50% in size; further: potency means the concentration at half of the fitted maximal effect
Chain of Cytochrome P450 3A4 (Homo sapiens) (P08684 whole entry, looked up): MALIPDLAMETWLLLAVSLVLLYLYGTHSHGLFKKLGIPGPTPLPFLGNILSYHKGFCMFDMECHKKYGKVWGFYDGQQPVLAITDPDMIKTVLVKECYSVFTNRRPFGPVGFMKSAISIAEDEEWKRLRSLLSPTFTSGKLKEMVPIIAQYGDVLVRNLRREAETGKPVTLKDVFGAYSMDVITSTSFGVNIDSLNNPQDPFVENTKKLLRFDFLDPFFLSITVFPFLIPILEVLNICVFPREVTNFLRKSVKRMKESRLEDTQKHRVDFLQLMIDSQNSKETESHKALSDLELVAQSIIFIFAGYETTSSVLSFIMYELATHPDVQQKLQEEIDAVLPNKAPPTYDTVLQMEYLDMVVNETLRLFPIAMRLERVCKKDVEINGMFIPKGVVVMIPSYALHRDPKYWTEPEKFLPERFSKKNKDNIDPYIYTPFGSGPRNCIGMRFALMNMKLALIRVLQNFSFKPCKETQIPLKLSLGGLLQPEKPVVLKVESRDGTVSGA
Method in brief: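 Compounds in DMSO were pin-transferred onto CYP3A4 enzyme-substrate mix and held 10 min at room temperature. NADPH regenerating solution started the reaction for 1 h; luciferin detection reagent stopped it, and luminescence was read after 20 min.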

[8] = target: Cytochrome P450 2C19 (Homo sapiens) (UniProt P33261); assay: Cytochrome P450 Family 2 Subfamily C Member 19 (CYP2C19) small molecule antagonists: luciferase reporter qHTS assay (AID 1671197); further: potency means the concentration at half of the fitted maximal effect; nearly all actives have a fitted effect of over 65% in size
Chain of Cytochrome P450 2C19 (Homo sapiens) (P33261 whole entry, looked up): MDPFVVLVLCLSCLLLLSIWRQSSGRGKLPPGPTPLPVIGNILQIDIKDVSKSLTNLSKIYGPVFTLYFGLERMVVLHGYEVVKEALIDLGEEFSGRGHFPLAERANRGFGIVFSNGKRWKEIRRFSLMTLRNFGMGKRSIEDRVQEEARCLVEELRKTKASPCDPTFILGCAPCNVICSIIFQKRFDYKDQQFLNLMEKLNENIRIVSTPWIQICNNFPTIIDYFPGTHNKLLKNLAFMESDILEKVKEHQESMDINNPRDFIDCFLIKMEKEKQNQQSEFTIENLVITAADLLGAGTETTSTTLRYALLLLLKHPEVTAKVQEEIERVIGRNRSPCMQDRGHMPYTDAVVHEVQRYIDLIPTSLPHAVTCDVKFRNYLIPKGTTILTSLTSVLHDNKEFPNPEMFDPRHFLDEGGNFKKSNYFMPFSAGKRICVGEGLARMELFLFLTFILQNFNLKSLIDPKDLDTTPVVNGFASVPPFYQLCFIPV
Method in brief: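 Compounds were tested on CYP2C19 activity via proluciferin conversion to luciferin. The 37C, 1 h reaction followed NADPH addition; detection reagent stopped it.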

O=Cc1ccccc1
inactive: Potency [1] | Potency [2] | Potency [3] | Potency [4] | Potency [5] | Potency [6] | Potency [7]

C#CCO
inactive: Potency [1] | Potency [2] | Potency [3] | Potency [4] | Potency [6] | Potency [7]

C=CCBr
inactive: Potency [1] | Potency [2] | Potency [4] | Potency [6] | Potency [7]
active: Potency [3] 33.6 µM

C[C@H]1[C@H](c2ccc(Cl)cc2)SC(=O)N1C(=O)NC1CCCCC1
active: Potency [4] 10 µM | Potency [5] 35.6 µM | Potency [6] 38.9 µM | Potency [7] 7.96 µM
inactive: Potency [1] | Potency [2] | Potency [3]

O=S1OCC2C(CO1)C1(Cl)C(Cl)=C(Cl)C2(Cl)C1(Cl)Cl (stereo not given)
inactive: Potency [1] | Potency [2] | Potency [5]
active: Potency [3] 4 µM | Potency [6] 21.9 µM and 27.5 µM | Potency [7] 283 nM and 633 nM

O=C(CCCCl)c1ccc(F)cc1
active: Potency [5] 11.5 µM
inactive: Potency [1] | Potency [2] | Potency [3] | Potency [6] | Potency [7]

C=C(C)C(=O)[O][Sn]([CH2]CCC)([CH2]CCC)[CH2]CCC
active: Potency [3] 2.24 µM | Potency [6] 4.9 µM | Potency [7] 22.4 µM
inactive: Potency [1] | Potency [2]

CCN(CC)Cc1nccn1-c1ccc([N+](=O)[O-])cc1C(=O)c1ccccc1Cl
active: Potency [3] 3.09 µM | Potency [6] 5.35 µM
inactive: Potency [1] | Potency [2] | Potency [4]

CSC(C)(C)/C=N/O
inactive: Potency [1] | Potency [2] | Potency [3] | Potency [4] | Potency [5] | Potency [6] | Potency [7]

CCC[CH2][Sn]([CH2]CCC)([CH2]CCC)[O][Sn]([CH2]CCC)([CH2]CCC)[CH2]CCC
inactive: activity change, negative = inhibition [1] 2.81% [at 10.5 µM] | activity change, negative = inhibition [2] 0.495% [at 10.5 µM] | activity change, negative = inhibition [5] -6.75% [at 10.5 µM] | activity change, negative = inhibition [7] -17.7% [at 10.5 µM]
active: Potency [3] 0.155 µM | Potency [6] 1.7 µM

COc1c2c(cc3c1OCO3)CCN(C)C2
inactive: Potency [1] | Potency [2] | Potency [4] | Potency [6] | Potency [7]
active: Potency [3] 4.36 µM

O=C(Nc1ccc(F)cc1F)c1cccnc1Oc1cccc(C(F)(F)F)c1
active: Potency [5] 7.81 µM
inactive: Potency [1] | Potency [2] | Potency [3] | Potency [6] | Potency [7]

C=Cc1cccc(CCl)c1
inactive: Potency [1] | Potency [2] | Potency [3] | Potency [4] | Potency [6] | Potency [7]

O=S(=O)(O)F
inactive: Potency [1] | Potency [2] | Potency [3] | Potency [5] | Potency [6] | Potency [7]

ClC1=C(Cl)[C@]2(Cl)[C@H]3[C@H]([C@@H]4C=C[C@H]3C4)[C@@]1(Cl)C2(Cl)Cl
active: Potency [7] 252 nM and 399 nM
inactive: Potency [1] | Potency [2] | Potency [4] | Potency [5]
35.5 µM (active) and inactive: Potency [3]

CN(C)CCc1c[nH]c2ccccc12
inactive: Potency [1] | Potency [2] | Potency [4] | Potency [5] | Potency [6] | Potency [7]
active: Potency [3] 39.6 µM

Nc1ccc(Cl)cc1C(=O)c1ccccc1F
active: Potency [4] 17.4 µM | Potency [5] 15.5 µM
inactive: Potency [1] | Potency [2] | Potency [3] | Potency [6] | Potency [7]

O=c1[nH]c(Cl)c(Cl)cc1Cl
inactive: Potency [1] | Potency [2] | Potency [3] | Potency [6] | Potency [7]

CC[C@]1(O)CC[C@H]2[C@@H]3CCC4=CCCC[C@@H]4[C@H]3CC[C@@]21C
inactive: Potency [1] | Potency [2] | Potency [3] | Potency [6]

COC(=O)N(OC)c1ccccc1COc1ccn(-c2ccc(Cl)cc2)n1
active: Potency [3] 22.4 µM | Potency [4] 7.1 µM | Potency [5] 1.12 µM
inactive: Potency [1] | Potency [2] | Potency [7]

O=P(Cl)(Cl)Cl
active: Potency [5] 23.9 µM
inactive: Potency [1] | Potency [2] | Potency [3] | Potency [6] | Potency [7]

CC1CN1 (stereo not given)
inactive: Potency [1] | Potency [2] | Potency [4] | Potency [6] | Potency [7]

CCC(C)Nc1c([N+](=O)[O-])cc(C(C)(C)C)cc1[N+](=O)[O-] (stereo not given)
active: Potency [8] 25.2 µM | Potency [4] 35.6 µM | Potency [5] 31.7 µM
inactive: Potency [1] | Potency [2] | Potency [7]

Fc1ccc(C(OCCN2CCN(CCCc3ccccc3)CC2)c2ccc(F)cc2)cc1
inactive: Potency [1] | Potency [2] | Potency [7]

— PubChem BioAssay (Tox21)
